According to PubChem BioAssay:
The source made the active and inactive calls. The rule behind the calls is not given here.

experiment: blockers of DNA damage checkpoint Chk1 activation – imaging, HeLa, hydroxyurea, phospho-Chk1 nuclear intensity, primary screen (AID 1187); details: hydroxyurea-induced phospho-Chk1 immunofluorescence imaging, higher = more signal; note: test concentration not given here

| SMILES | z-score |
| --- | --- |
| COC(=O)[C@@]1(Cc2ccc(F)cc2)[C@H]2c3cc(C(=O)N(C)C)n(CCN4CCOCC4)c3C[C@H]2CN1C(=O)c1ccccc1 | -0.245 (inactive) |
| C[N+](C)(C)CCCCCCNC(=O)[C@@H]1C[C@@H]2C(=O)N[C@@H](Cc3ccccc3)C(=O)N2[C@@H]1c1ccc(O)cc1 | 0.496 (inactive) |
| CO[C@H]1O[C@H](CO)[C@@H](OC(=O)Nc2ccc(C(F)(F)F)cc2)[C@H](OC(=O)Nc2ccccc2-c2ccccc2)[C@@H]1OC(=O)Nc1ccccc1-c1ccccc1 | 0.0324 (inactive) |
| C=C(CCCC)/C(=C/C[C@H](OC(C)=O)c1cccc(OCCO)c1)c1cc(C(=O)OC)ccc1OC | 0.307 (inactive) |
| COc1ccc([Si](C)(C)[C@H]2[C@H](CCn3cc([C@H](O)c4ccccc4)nn3)O[C@@]3(C(=O)N(C)c4c(Br)cc(C)cc43)[C@@H]2C)cc1 | -0.0953 (inactive) |
| COCCOC(=O)N1C(=O)[C@@]2(c3cc(C#CC4(O)CCCCCC4)ccc31)[C@H](C(=O)N1CCc3cc(OC)c(OC)cc3C1)[C@H]1C(=O)O[C@H](c3ccccc3)[C@H](c3ccccc3)N1[C@@H]2c1ccc(O)cc1 | 0.81 (inactive) |
| C=CCOC(=O)[C@H]1[C@@H]2C(=O)O[C@@H](c3ccccc3)[C@@H](c3ccccc3)N2[C@@H](c2ccc(OCCOC(=O)[C@H]3C[C@H]4C(=O)NCC(=O)N4[C@H]3c3ccc(O)cc3)cc2)[C@]12C(=O)Nc1ccc(I)cc12 | -1.08 (inactive) |
| COCCOC(=O)N1C(=O)[C@@]2(c3cc(C#CC4=CCCCC4)ccc31)[C@H](c1ccc(OCCO)cc1)N1[C@H](c3ccccc3)[C@H](c3ccccc3)OC(=O)[C@H]1[C@@H]2C(=O)N1CCCCCCC1 | 0.437 (inactive) |
| CCOC(=O)C1=C(C(=O)OCC)N(S(=O)(=O)CC[Si](C)(C)C)[C@H](c2ccccc2)CC1 | -0.535 (inactive) |
| C=CCC(OC(C)=O)[C@@H]1[C@@H](N(Cc2cc3ccccc3o2)C(=O)c2ccc(-c3ccccc3)cc2)c2cc(OCCCO)ccc2N1C(=O)c1ccc2ccccc2n1 (stereo not given in full) | -0.103 (inactive) |
| O=C1O[C@@H](c2ccccc2)[C@@H](c2ccccc2)N2[C@@H](c3ccc(O)cc3)[C@]3(C(=O)Nc4ccc(C#CC5=CCCCC5)cc43)[C@@H](C(=O)N3CCCCCCC3)[C@H]12 | -0.686 (inactive) |
| COCCOC(=O)N1C(=O)[C@@]2(c3cc(C#CCC(C(=O)OC)C(=O)OC)ccc31)[C@H](C(=O)N1CCc3cc(OC)c(OC)cc3C1)[C@H]1C(=O)O[C@H](c3ccccc3)[C@H](c3ccccc3)N1[C@@H]2c1ccc(O)cc1 | 0.424 (inactive) |
| C=C(/C(=C/C[C@H](OC(=O)c1ccncc1)c1ccccc1OCCO)c1cc(C(=O)OC)ccc1OC)C(C)C | -0.789 (inactive) |
| NCCCC[C@@H]1NC(=O)[C@H]2C[C@@H](C(=O)O)[C@@H](c3cccc(OCCO)c3)N2C1=O | -0.62 (inactive) |
| CCCCN1CC=CC23O[C@@H]4/C=C\CCC(C)OC(=O)C4[C@H]2C(=O)N(C(C)CO)[C@@H]3C1=O (stereo not given in full) | 0.632 (inactive) |
| CC(=O)c1ccc(C(O)C2C=CC3C(=O)NC(=O)C3N2Nc2ccc(Cl)cc2Cl)cc1 (stereo not given) | 0.588 (inactive) |
| C[N+](C)(C)CCCC[C@@H]1NC(=O)[C@H]2C[C@@H](C(=O)NCCCCCNC(=O)CS)[C@@H](c3ccc(O)cc3)N2C1=O | 0.579 (inactive) |
| CN(C)CCCCNC(=O)[C@H]1C[C@H]2C(=O)N[C@@H](Cc3ccccc3)C(=O)N2[C@H]1c1cccc(OCCO)c1 | -0.851 (inactive) |

| SMILES | z-score |
| --- | --- |
| NC(=O)NCC#Cc1ccc2c(c1)[C@]1(C(=O)N2)[C@H](C(=O)Nc2nc3ccccc3s2)[C@H]2C(=O)O[C@H](c3ccccc3)[C@H](c3ccccc3)N2[C@@H]1c1ccc(OCCO)cc1 | 0.68 (inactive) |
| CC(C)CNC(=O)[C@@H]1c2ccccc2C(=O)N(Cc2ccccc2Cl)[C@H]1c1ccc(CO)cc1 | 0.499 (inactive) |
| C=CCNC(=O)[C@H]1[C@@H]2C(=O)O[C@@H](c3ccccc3)[C@@H](c3ccccc3)N2[C@@H](c2ccc(O)cc2)[C@]12C(=O)Nc1ccc(C#CC3=CCCCC3)cc12 | -0.217 (inactive) |
| CN(C)C(=O)[C@]1(Cc2ccccc2CN=[N+]=[N-])N=C(c2ccc(OCCCO)cc2)O[C@@H]1c1ccccc1N=[N+]=[N-] | -0.903 (inactive) |
| COCCn1c(C(=O)N2CCCC2)cc2c1C[C@H]1CN(C(=O)c3ccccc3)[C@@](Cc3ccccc3)(C(=O)OC)[C@@H]21 | 0.412 (inactive) |
| CCCC[C@@H](O)C1=C(COC)Cn2c(=O)n(-c3ccccc3)c(=O)n2[C@H]1CO | 0.126 (inactive) |
| CN(C)C(=O)[C@]1(Cc2ccccc2)N=C(c2ccc(OCCCO)cc2)O[C@@H]1c1ccccc1 | -0.755 (inactive) |
| COc1ccc([Si](C)(C)[C@H]2[C@H](CCO)O[C@@]3(C(=O)N(Cc4ccc(N5CCOC5=O)cc4)c4ccccc43)[C@@H]2C)cc1 | -0.713 (inactive) |
| C=CCC(OC(C)=O)[C@@H]1[C@@H](N(Cc2cccc3ccccc23)C(=O)c2ccc(-c3ccccc3)cc2)c2cc(OCCCO)ccc2N1C(=O)c1ccc2ccccc2n1 (stereo not given in full) | -0.14 (inactive) |
| C=CC[C@@]1(C(=O)O)N=C(c2ccc(OCCCO)cc2)O[C@@H]1c1ccccc1CN=[N+]=[N-] | -0.0145 (inactive) |
| COC(=O)c1c(CC[C@@H](CO)NC(=O)N[C@@H](Cc2ccccc2)Cn2cc(-c3cncn3C)nn2)oc(C(C)=O)c1C(=O)OC | -0.0353 (inactive) |
| COC(=O)Cn1c(C(=O)N(C)C)cc2c1C[C@H]1CN(C(=O)c3ccccc3)[C@@](Cc3ccc(OC)cc3)(C(=O)OC)[C@@H]21 | 0.295 (inactive) |
| CCCC=C(CCC)[C@@H](NS(=O)(=O)c1ccc(Cl)cc1)c1ccccc1 | 0.268 (inactive) |
| COc1ccc(CCNC(=O)[C@@H]2c3ccccc3C(=O)N(CC34CC5CC(CC(C5)C3)C4)[C@H]2c2ccc(CO)cc2)cc1 | 0.432 (inactive) |
| NC(=O)N1C(=O)C2C(C1=O)C1C=C(CCCO)C2C(c2ccc(CN3CCCC3)cc2)N1Cc1cccc(OC(F)(F)F)c1 (stereo not given) | 0.298 (inactive) |
| COc1ccc([Si](C)(C)[C@H]2[C@H](CCn3cc([C@H](O)c4ccccc4)nn3)O[C@@]3(C(=O)N(c4ccccc4)c4ccccc43)[C@@H]2C)cc1 | -0.513 (inactive) |
| CCCC=C(CCC)[C@@H](NC(=O)c1ccccc1)c1ccc(C(=O)OC)cc1 | 0.204 (inactive) |
